Screens: PubChem, National Center for Advancing Translational Sciences (NCATS)
Rab9 promoter act – Rab9 promoter activation; Huh7 Rab9 promoter-luciferase reporter, luminescence, 24 h; Potency, µM (series often up to 9.22 µM), inactives show top-dose activation, negative = inhibition, actives largely listed as activators; hit rate 2.8% among 320,000; note: % of control where 0% means no effect; nearly all actives have a fitted effect of over 60% in size
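Huh7 cells stably carrying a Rab9 promoter-luciferase reporter, 1500 cells per well in OP-MEM I with 10% FBS, treated with compound 24 hours at 37C. Luciferase activity read by luminescence after 10 minutes with Amplite reagent.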
FLuc counter – counter-screen for miR-21 project: firefly luciferase inhibitors or activators; Potency, µM (titrated, usually from 57.5 µM), without a hit: at the highest dose activity change, negative = inhibition, most hits filed as inhibitors; purified FLuc, Km substrates, luminescence inhibition; hit rate 6.9% among 360,000; AID 588342;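 note: plate controls were vehicle for no effect and reference inhibitor for full effect; nearly all actives have a fitted effect of over 55% in size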
Target sequence (P08659 whole entry, looked up): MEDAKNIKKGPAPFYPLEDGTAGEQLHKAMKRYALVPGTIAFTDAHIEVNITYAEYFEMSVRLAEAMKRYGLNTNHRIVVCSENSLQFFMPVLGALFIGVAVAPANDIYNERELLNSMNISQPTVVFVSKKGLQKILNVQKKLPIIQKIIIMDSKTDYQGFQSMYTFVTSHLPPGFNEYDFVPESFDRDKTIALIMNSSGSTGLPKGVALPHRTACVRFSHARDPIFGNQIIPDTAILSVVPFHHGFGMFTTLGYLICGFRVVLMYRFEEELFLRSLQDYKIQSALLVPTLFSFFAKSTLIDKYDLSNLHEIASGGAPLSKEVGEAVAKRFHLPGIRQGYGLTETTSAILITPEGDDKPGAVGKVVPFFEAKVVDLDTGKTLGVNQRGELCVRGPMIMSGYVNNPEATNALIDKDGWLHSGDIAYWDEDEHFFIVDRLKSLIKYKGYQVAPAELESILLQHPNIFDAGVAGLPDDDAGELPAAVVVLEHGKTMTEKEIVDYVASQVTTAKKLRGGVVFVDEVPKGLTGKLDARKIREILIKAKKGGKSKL
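Biochemical qHTS of compounds, final roughly 60 µM downward over six points, against 10 nM purified firefly luciferase using Km concentrations of substrates (10 uM D-luciferin, 10 uM ATP) in Tris acetate pH 7.5 buffer; luminescence output.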
ELG1 genotoxic – induces genotoxicity in HEK293T cells with luciferase-tagged ELG1. Potency, µM (top dose mostly 46 µM), inactives show at the highest dose activity change, positive = activation, most hits filed as activators. HEK293T ELG1-luciferase reporter, luminescence, 16 h. hit rate 1.3% among 330,000. AID 504466; note: % of control where 0% means no effect; nearly all actives have a fitted effect of over 60% in size
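Genotoxic stress is detected as increased luminescence from luciferase-tagged ELG1 in HEK293T cells, measured with ONE-Glo after a 16 hr treatment at 37 °C.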
SMN2 splice up – enhancers of SMN2 splice variant expression | HEK293 SMN2-luciferase splicing reporter, luminescence, 30-36 h | Potency, µM (top dose mostly 46.1 µM), for the others: at the top dose activity change, positive = activation, hits mostly activators | hit rate 2.8% among 210,000; note: % of control where 0% means no effect; nearly all actives have a fitted effect of over 55% in size
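HEK293 cells carry an SMN2 minigene-luciferase reporter in which exon 7 inclusion puts luciferase in frame. Cells were seeded at 2000 cells/well, attached for 10-12 hours, then exposed to compounds for 30-36 hours at 37C before ONE-Glo luminescence.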
KinaseGlo FLuc – counter-screen: inhibitors of Kinase-Glo firefly luciferase. Q27757. Kinase-Glo luciferase, ATP luminescence, 8 min. hit rate 0.28% among 200,000. Potency, µM (series often up to 38.3 µM), without a hit: at the top dose activity change, negative = inhibition, usual class: inhibitors. AID 1379; note: % is set by controls: 0 for no effect and ±100 for the full control effect; nearly all actives have a fitted effect of over 60% in size
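Inhibition of Kinase-Glo luciferase light generation was assessed at 10 uM ATP in pH 7.2 imidazole buffer, with luminescence measured after eight minutes at ambient temperature.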
NPC1 prom act – activators of NPC1 promoter; AID 485313; Potency, µM (highest dose often 9.22 µM), for the others: top-dose activation, hits mostly activators; hit rate 2.4% among 320,000; Huh7 NPC1 promoter luciferase reporter, 24 h; note: % of control where 0% means no effect; nearly all actives have a fitted effect of over 60% in size
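Stable NPC1-promoter luciferase Huh7 line; cpd (DMSO) 24 h, 37 °C, 5% CO2; Amplite luciferase reagent 10 min RT; luminescence readout. qHTS format.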
Starred values were filed as active, the others as inactive; ? = inconclusive; nt = no result given; [ ] = remark or other dose. Shown are actives, neighbours in structure and some others; about 7.3% of the full set was active somewhere. Calls come from the whole dose curve; as a rule, active = well fitted curve in the direction sought with a large enough effect; inconclusive = small, poorly fitted or top-dose-only effect, or another doubt; inactive = no such curve, though single readings can be large; an effect the other way counts as inactive or inconclusive. Potency is the fitted concentration of half-maximal effect.

SMILES	Rab9 promoter act	FLuc counter	ELG1 genotoxic	SMN2 splice up	KinaseGlo FLuc	NPC1 prom act
N[C@H](C(=O)O)[C@H](N)C(=O)O	nt	nt	nt	-11%[9.22 µM]	-2%[7.66 µM]	nt
Cc1ccccc1-c1cc(C(=O)N2CCCC2)c2ccccc2n1	1%	6%	-2%	nt	nt	1%
CCc1ccc(NC(=O)CSc2nc3ccccc3nc2N2CCCCC2)cc1	13%	?	20%	nt	nt	-5%
O=C(Nc1ccccn1)c1cc2ccccc2cc1O	4µM*	2.4µM*	2.3µM*	nt	nt	3.5µM*
C=CCN1c2ccccc2[C@]23C[C@@H](C(=O)OC)N(S(=O)(=O)c4cccs4)C2=NC(C(=O)OC)=C(C(=O)OC)[C@H]13	nt	nt	nt	5%[9.22 µM]	-5%[7.66 µM]	nt
O=C(c1ccccc1)n1ccc(-c2cccs2)n1	-1%	6µM*	0%	nt	nt	12%
O=C(/C=C/c1ccc2c(c1)OCO2)Nc1c(C(=O)O)[nH]c2ccccc12	-1%	7.6µM*	-2%	-1%	0%	8%
Cc1ccc(-n2ncc(C(=O)N3CCN(C4CCCCC4)CC3)c2C2CCN(C(=O)OC(C)(C)C)CC2)cc1C	nt	1%	nt	nt	nt	nt
Cc1ccc(NC(=O)c2sccc2C)nc1	0.5µM*	12µM*	2.9µM*	nt	nt	0.89µM*
Fc1ccc2c(c1)C(c1ccncc1)=NNC(c1ccc(Br)cc1)=N2	4%	0%	-4%	-6%	-1%	-1%
CCCNC(=O)c1cc(-c2ccc3c(c2)OCO3)on1	0.56µM*	3.8µM*	?	nt	nt	0.63µM*
COc1cccc(-c2nc3ccccc3s2)c1	?	0.85µM*	2.1µM*	?	-3%	13%
O=C(Nc1ncc([N+](=O)[O-])s1)c1cccs1	1µM*	8.5µM*	?	nt	nt	0.89µM*
Clc1ccc(NCc2cccnc2)cc1	8%	-6%	3%	nt	nt	-4%
COc1ccc(NC(=O)Nc2ccc3nonc3c2)cc1	3.5µM*	?	3%	nt	nt	?
COc1ccc2c(c1)OC/C(=C/c1cccs1)C2=O	?	0.43µM*	12µM*	nt	nt	?
COC(=O)Cn1c(=NC(=O)c2ccc3c(c2)OCCO3)sc2ccccc21	nt	8.5µM*	nt	nt	nt	nt
Nc1nc2ccc(S(=O)(=O)c3ccc4nc(N)sc4c3)cc2s1	4%	11%	-3%	-12%	0%	-2%
N#Cc1ccccc1CN1C(=O)c2ccccc2Sc2ccc(C(=O)OCc3ccco3)cc21	nt	-5%	nt	nt	nt	nt
CCOC(=O)c1noc2ncnc(Nc3ccc(C)c(F)c3)c12	nt	1%	nt	nt	nt	nt
COc1ccc(-n2ncc3c(NC(C)C)ncnc32)cc1	0.32µM*	1.3µM*	?	2.8µM*	-3%	0.28µM*
COc1ccc(C)cc1NC(=O)c1sc2nc(-c3ccc(F)cc3)cn2c1C	nt	3%	nt	nt	nt	nt
Cc1ccc2c(c1)c1c(c(=O)n(-c3ccccc3)c(=O)n1Cc1ccccc1C)n2C	nt	-5%	nt	nt	nt	nt
COc1ccc2oc(C(=O)Nc3nccs3)c(C)c2c1	1.1µM*	0.54µM*	0.52µM*	nt	nt	1.1µM*
O=C(O)C[C@H](Cc1ccc2c(c1)OCO2)C(=O)O	nt	nt	nt	-24%[9.22 µM]	-4%[7.66 µM]	nt
SMILES	Rab9 promoter act	FLuc counter	ELG1 genotoxic	SMN2 splice up	KinaseGlo FLuc	NPC1 prom act
Cc1ccc(N/N=C2/CCCNC2=O)cc1	6%	?	7%	11%	-2%	3%
Cc1ccc(-n2ncc3c(=O)n(CC(=O)OCc4ccccc4)cnc32)cc1	18%	?	8%	-8%	-6%	7%
CCCN(CCC)C(=O)C1CCN(c2cc(C)nc3c(-c4ccc(Cl)cc4)c(C)nn23)CC1	nt	0%	nt	2%	nt	nt
COc1ccc(-c2cc3ccc(OCc4nn[nH]n4)cc3oc2=O)cc1OC	-7%	15µM*	2%	15%	-12%	-1%
O=C(O)c1ccccc1C(=O)c1ccc(N2CCCC2)c([N+](=O)[O-])c1	24%	24µM*	9%	-2%	3%	10%
CCOC(=O)c1sc(NC(=O)c2ccc(C)o2)nc1C	-30%	6µM*	5.8µM*	13µM*	?	-23%
CNC(=O)Cn1ncc2c(C)n(Cc3ccc(C)cc3)c(C)c2c1=O	4%	-1%	2%	-21%	5%	-5%
Oc1ccc(/C=C/c2ccc3ccccc3n2)cc1	?	0.13µM*	0.26µM*	2.8µM*	?	?
Oc1ccccc1/C=N/Nc1ncc(Br)cn1	25%	?	16µM*	-73%	-5%	-3%
CCOc1ccccc1NC(=O)Cn1c(=O)n(Cc2ccco2)c(=O)c2ccc(C(=O)NC3CCCC3)cc21	nt	-3%	nt	6%	nt	nt
O=C(Nc1ccc(-c2nc3cc(NC(=O)c4ccccc4F)ccc3o2)cc1)c1ccccc1F	nt	-2%	nt	nt	nt	nt
Cc1ccc(-c2cnc(-c3ccncc3)o2)cc1	?	6.7µM*	18µM*	22µM*	-2%	?
O=C(Nc1ccn(-c2ccccc2)n1)c1ccccc1Br	27%	?	?	16µM*	-2%	?
Cc1c(Cl)cccc1NS(=O)(=O)c1ccc2[nH]cc(C(=O)NC3CCCC3)c(=O)c2c1	nt	?	nt	-7%	nt	nt
CCOC(=O)N/C(N)=N/c1nc2ccccc2s1	3.2µM*	5.4µM*	4.1µM*	11µM*	-2%	1.6µM*
Cc1nn(C)c(C(=O)N/N=C/c2ccc(Br)cc2)c1Cl	3%	-10%	1%	1%	6%	-1%
O=C(NCCCN1CCN(c2ccccc2F)CC1)c1ccc2nc(N3CCCCC3)sc2c1	nt	?	nt	5.6µM*	nt	nt
c1ccc(Oc2nc(NC3CCCCC3)c3[nH]cnc3n2)cc1	nt	nt	nt	nt	0%[39.9 µM]	nt
CC(C)CN1C(=O)c2ccc(NC(=O)C3CC3)cc2C1=O	11%	2%	-1%	nt	nt	21%
COC(c1ccccc1)c1nnc(CCC(=O)NC2CCCCC2)o1 (configuration not stated)	-3%	-16%	-1%	nt	2%	-2%
O=C(CCn1c(=O)c2cccn2c2cccnc21)N1CCN(c2ccccc2F)CC1	nt	-7%	nt	nt	nt	nt
COc1cccc(C(=O)Nc2ccc3c(c2)C(=O)N(CC2CCCO2)C3=O)c1 (configuration not stated)	25%	9.5µM*	-9%	nt	nt	23%
COc1ccc2oc(C)c(C(=O)c3ccc(C)cc3)c2c1	4%	17µM*	0%	nt	nt	10%
CCCN(CCC)S(=O)(=O)c1cccc(C(=O)Nc2ccc3c(c2)OCO3)c1	-4%	-11%	-11%	-9%	4%	-1%
O=C(Sc1cccc2cccnc12)c1ccccc1Br	-23%	24µM*	14%	nt	nt	-33%
